Assay results published in PubChem BioAssay (NCI).
Where “and” joins values, the source holds several entries; their conditions need not be identical. Identical values can stand only once. The panel holds about 83,000 compounds, 20% with a hit somewhere; the sample as a whole holds those more often.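 Results are percent growth after 48 hours of single-concentration exposure. 100 means growth as in untreated cells, lower positive values show inhibition; negative values down to -100 show cell death.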 Calls of active or inactive are those of the source. How the source made its calls: active means growth percent below 10; inactive means the rest.

Legend:
Assay in all cases: NCI-60 one-dose screen, 48 h (100 = growth as untreated, 0 = no growth, -100 = all killed)
SK-MEL-2 melanoma = details: 10 µM unless noted
SN12C renal = details: 10 µM unless noted
UO-31 renal = details: 10 µM unless noted
TK-10 renal = test system: TK-10 renal
ACHN renal = details: 10 µM unless noted
CAKI-1 renal = details: 10 µM unless noted
A498 renal = details: 10 µM unless noted
CCRF-CEM leukemia = details: 10 µM unless noted
MOLT-4 leukemia = details: 10 µM unless noted
SR leukemia = details: 10 µM unless noted
OVCAR-8 ovarian = details: 10 µM unless noted
OVCAR-5 ovarian = details: 10 µM unless noted
OVCAR-4 ovarian = details: 10 µM unless noted
SK-OV-3 ovarian = details: 10 µM unless noted
IGROV1 ovarian = details: 10 µM unless noted
OVCAR-3 ovarian = details: 10 µM unless noted
HS 578T breast = details: 10 µM unless noted
NCI/ADR-RES ovarian = details: 10 µM unless noted
EKVX NSCLC = details: 10 µM unless noted
RPMI-8226 leukemia = details: 10 µM unless noted

Measured: growth

O=Nc1ccc(NO)c2ccccc12
inactive: SK-MEL-2 melanoma 103% and 59.7% | SN12C renal 103% and 60.5% | UO-31 renal 88.7% and 65.3% | TK-10 renal; 10 µM unless noted 132% and 125% | ACHN renal 97.6% and 79.2% | CAKI-1 renal 83.8% and 80.3% | A498 renal 74% and 102% | CCRF-CEM leukemia 106% and 57.6% | MOLT-4 leukemia 108% and 74.1% | SR leukemia 106% and 43.8% | OVCAR-8 ovarian 97.9% and 87% | OVCAR-5 ovarian 109% and 116% | OVCAR-4 ovarian 92.3% and 35.8% | SK-OV-3 ovarian 94.2% and 106% | IGROV1 ovarian 86.1% and 61.5% | HS 578T breast 85.4% and 96.3% | NCI/ADR-RES ovarian 97.5% and 14.5%
98.7% (inactive) and 0.0919% (active): OVCAR-3 ovarian

COC(=O)c1nc(-c2ccc(C)cc2)oc1S(=O)(=O)c1ccc(Cl)cc1
inactive: SK-MEL-2 melanoma 102% | EKVX NSCLC 108% | SN12C renal 83.6% | UO-31 renal 75.1% | TK-10 renal; 10 µM unless noted 93.5% | ACHN renal 80.4% | CAKI-1 renal 95% | A498 renal 113% | OVCAR-8 ovarian 94.2% | OVCAR-5 ovarian 96.3% | OVCAR-4 ovarian 100% | SK-OV-3 ovarian 97.4% | IGROV1 ovarian 89.3% | OVCAR-3 ovarian 107% | HS 578T breast 105% | NCI/ADR-RES ovarian 105%
active: CCRF-CEM leukemia -15.8% | MOLT-4 leukemia -21% | SR leukemia -15.7%

CC(C)(C)CC(N)=O
inactive: SK-MEL-2 melanoma 102% | SN12C renal 102% | UO-31 renal 104% | TK-10 renal; 10 µM 100% | TK-10 renal; 100 µM 105% and 103% | ACHN renal 96.9% | CAKI-1 renal 94.4% | A498 renal 90.7% | CCRF-CEM leukemia 102% | MOLT-4 leukemia 108% | SR leukemia 102% | RPMI-8226 leukemia 107% | OVCAR-8 ovarian 97.7% | OVCAR-5 ovarian 102% | OVCAR-4 ovarian 100% | SK-OV-3 ovarian 88.2% | IGROV1 ovarian 112% | OVCAR-3 ovarian 110% | HS 578T breast 106% | NCI/ADR-RES ovarian 102%

Cc1cc(N2CCN(CC(=O)Nc3ccc4c(ccn4Cc4ccccc4)c3)CC2)nc(N2CCCCCC2)n1
inactive: SK-MEL-2 melanoma 64% | EKVX NSCLC 57.5% | SN12C renal 54.8% | TK-10 renal; 10 µM unless noted 73.1% | ACHN renal 57.5% | CAKI-1 renal 31.9% | CCRF-CEM leukemia 46.2% | MOLT-4 leukemia 44.3% | SR leukemia 29.2% | OVCAR-8 ovarian 31.6% | OVCAR-4 ovarian 51.8% | SK-OV-3 ovarian 48.2% | IGROV1 ovarian 42.3% | OVCAR-3 ovarian 62.8% | HS 578T breast 62.8% | NCI/ADR-RES ovarian 39.6%
active: UO-31 renal -1.98% | A498 renal 5.69%

CCCc1cc(C(N)=S)ccn1
inactive: SK-MEL-2 melanoma 103% | EKVX NSCLC 99.1% | SN12C renal 105% | UO-31 renal 76.4% | TK-10 renal; 10 µM unless noted 100% | ACHN renal 102% | CAKI-1 renal 96.1% | A498 renal 125% | CCRF-CEM leukemia 113% | MOLT-4 leukemia 105% | SR leukemia 104% | OVCAR-8 ovarian 99.3% | OVCAR-5 ovarian 105% | OVCAR-4 ovarian 110% | SK-OV-3 ovarian 100% | IGROV1 ovarian 105% | OVCAR-3 ovarian 115% | HS 578T breast 125% | NCI/ADR-RES ovarian 87.8%

Cc1nc(Nc2ncc(C(=O)Nc3c(C)cccc3Cl)s2)cc(N2CCN(CCO)CC2)n1
24.2% (inactive) and -24.8% (active): OVCAR-8 ovarian
active: UO-31 renal -0.429% and -14.3% | TK-10 renal; 10 µM unless noted -7.96% and -61.7% | ACHN renal 1.96% and -15.4% | CAKI-1 renal -44.3% and -28.7% | A498 renal -24.2% and -40.1% | SK-OV-3 ovarian -7.55% and -25.8% | IGROV1 ovarian -16.4% and -37% | HS 578T breast -8.57%
inactive: EKVX NSCLC 41.5% and 33.2% | SN12C renal 24% and 18.3% | CCRF-CEM leukemia 77.3% and 41.6% | MOLT-4 leukemia 66.1% and 29.6% | SR leukemia 40.4% and 14.7% | RPMI-8226 leukemia 92.8% and 61.1% | OVCAR-5 ovarian 23.7% and 10.2% | OVCAR-4 ovarian 52.8% and 44.8% | OVCAR-3 ovarian 37.3% and 20.4% | NCI/ADR-RES ovarian 45.8% and 23.7%

OCCN1CCN(CC/C=C2\c3ccccc3Sc3ccc(Cl)cc32)CC1
active: MOLT-4 leukemia -52.7% and -10.3% | RPMI-8226 leukemia -35.8% and -38.4%
inactive: EKVX NSCLC 80.8% and 60.3% | SN12C renal 63% and 64.3% | TK-10 renal; 10 µM unless noted 57.7% | ACHN renal 58.5% and 71.1% | CAKI-1 renal 53.5% | A498 renal 45.4% and 60.5% | OVCAR-8 ovarian 79.4% and 86.4% | OVCAR-5 ovarian 41.8% and 63.4% | OVCAR-4 ovarian 71.9% and 128% | SK-OV-3 ovarian 77.8% and 77.2% | IGROV1 ovarian 26.3% | OVCAR-3 ovarian 42.4% and 37.7% | NCI/ADR-RES ovarian 58.2% and 76.6%
-17.7% (active) and 23.8% (inactive): CCRF-CEM leukemia
46.5% (inactive) and -10.9% (active): SK-MEL-2 melanoma
39.9% (inactive) and 2.89% (active): UO-31 renal
1.43% (active) and 32.3% (inactive): HS 578T breast

CN(C)CCCn1c2nc(=O)[nH]c(=O)c-2nc2cc(Cl)c(Cl)cc21
inactive: SK-MEL-2 melanoma 112% | EKVX NSCLC 103% | SN12C renal 70.5% | UO-31 renal 80.9% | TK-10 renal; 10 µM unless noted 80.5% | ACHN renal 87.8% | CAKI-1 renal 79% | A498 renal 92.1% | CCRF-CEM leukemia 45.6% | MOLT-4 leukemia 64.8% | SR leukemia 83.7% | OVCAR-5 ovarian 125% | OVCAR-4 ovarian 81.8% | SK-OV-3 ovarian 109% | IGROV1 ovarian 54% | HS 578T breast 106% | NCI/ADR-RES ovarian 85.9%
active: OVCAR-3 ovarian -20.9%

N#Cc1cc(-c2ccnc(Nc3ccc(NC(=O)CCl)cc3)n2)ccc1N1CCCC1
inactive: EKVX NSCLC 12% | A498 renal 16.1% | HS 578T breast 12.6% | NCI/ADR-RES ovarian 10.9%
active: SK-MEL-2 melanoma -39.9% | SN12C renal -39.4% | UO-31 renal -71.9% | TK-10 renal; 10 µM unless noted 9.16% | ACHN renal -24.6% | CAKI-1 renal -40.4% | CCRF-CEM leukemia 0.0905% | MOLT-4 leukemia -7.09% | SR leukemia 1.78% | OVCAR-8 ovarian 6.56% | OVCAR-5 ovarian -9.19% | OVCAR-4 ovarian -20.8% | SK-OV-3 ovarian -48.6% | IGROV1 ovarian -1.3% | OVCAR-3 ovarian -46%
